In the library only some 4% were active in any assay of this set; here they are far more common.
MazF activator – MazEF (E. coli) toxin RNase activation. P0AE70. FAM/BHQ RNA-DNA oligo cleavage fluorescence, 5 h. activation, % at 20 µM. 0.32% of 350,000 active. AID 504720; in the data active = activation above about 50%
Target sequence (P0AE70 whole entry, looked up): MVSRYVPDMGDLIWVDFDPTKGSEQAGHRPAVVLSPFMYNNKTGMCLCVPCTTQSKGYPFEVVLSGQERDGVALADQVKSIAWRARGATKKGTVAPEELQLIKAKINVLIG
DUSP3 inh – DUSP3 (human) phosphatase inhibition | P51452 | recombinant VHR phosphatase, pNPP absorbance | inhibition, % at 13.3 µM | 0.52% of 290,000 active; in the data active = inhibition above about 50%
Target sequence (P51452 whole entry, looked up): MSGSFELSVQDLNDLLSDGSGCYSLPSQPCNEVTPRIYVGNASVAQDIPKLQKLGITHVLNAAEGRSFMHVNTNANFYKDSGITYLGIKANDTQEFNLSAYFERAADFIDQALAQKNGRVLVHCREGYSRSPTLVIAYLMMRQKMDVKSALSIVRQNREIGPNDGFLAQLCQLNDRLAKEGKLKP
BoNT F protease – inhibitors of Botulinum neurotoxin F light chain protease | Multiplex microsphere protease cleavage assay, flow cytometry | inhibition, % at 10 µM | 0.22% of 360,000 active | AID 588497; in the data active = inhibition above about 35%, passing the limit was not always enough; inconclusive = no clear call, values can overlap the other calls
Autofluor counter – flagged as autofluorescent in microsphere protease counterscreen; compound autofluorescence counterscreen, microsphere flow cytometry; active compounds read high; 3.1% of 360,000 active; fluorescence intensity (test concentration not listed); in the data active = fluorescence intensity above about 16000; inconclusive = no clear call, values can overlap the other calls
BoNT A protease – blocks Botulinum neurotoxin A light chain protease; multiplex microsphere protease substrate cleavage, flow cytometry; inhibition, % at 10 µM; 0.17% of 360,000 active; AID 588499
Anthrax LF inh2 – inhibitors of Bacillus anthracis lethal factor protease. P15917. multiplex microsphere protease cleavage assay, LF. inhibition, % at 10 µM. 0.12% of 360,000 active. AID 588501
Hits are given with their value; . = inactive; ? = inconclusive; / = no result given. Rule as the data show it, unless noted: active = inhibition above about 30%; inconclusive = no clear call, values can overlap the other calls; inactive = below that.

SMILES	MazF activator	DUSP3 inh	BoNT F protease	Autofluor counter	BoNT A protease	Anthrax LF inh2
COC(=O)CSc1cc(C)nc(SC)n1	.	.	.	20467	.	.
C/C(=N\NC(=O)c1c(Br)c(C)nn1C)c1cccc(NC(=O)c2ccccc2C)c1	.	.	.	.	.	.
O=C(CCCn1c(=S)[nH]c2ccc(Br)cc2c1=O)NCc1ccccn1	.	.	.	.	.	.
O=C(c1cccn2c(=O)c3cc(Br)ccc3nc12)N1CCN(c2ccccn2)CC1	.	.	.	18386	.	.
O=C1NC(=O)C(=Cc2cc3c(cc2[N+](=O)[O-])OCO3)C(=O)N1	.	.	.	.	.	.
O=C(CN1C(=O)COc2ccccc21)N1CCCc2ccccc21	.	.	.	22767	.	.
C[C@H](CO)N1C[C@H](C)[C@H](CN(C)C(=O)Nc2ccc(F)cc2)Oc2ccc(NC(=O)NC3CCCCC3)cc2CC1=O	.	/	.	.	.	.
Cc1cc2cc(CNC(=O)c3ccc4c(c3)OCO4)ccc2[nH]1	.	.	.	.	67	.
CCSc1cnn(-c2ccccc2)c(=O)c1SCC	.	.	.	.	.	.
CCOC(=O)/C(C(N)=NCCO)=C(/O)c1ccccc1	.	.	.	17067	.	.
COCCn1c(=NC(=O)c2ccc3c(c2)OCO3)c(C#N)cc2c(=O)n3cccc(C)c3nc21	/	.	/	/	/	/
Cc1ccc(-c2c(C(=O)N/N=C/c3sccc3C)nnn2-c2nonc2N)cc1	.	.	.	.	.	.
Cc1[nH]c2ccccc2c1/C=C/c1nc2ccccc2c(=O)n1-c1ccc([N+](=O)[O-])cc1	589	.	.	.	.	.
Cc1ccc(NC(=O)CSc2nnc(NC(=O)CN3CCOCC3)s2)cc1	.	.	.	16377	.	.
O=c1ccnc(SCCC(F)=C(F)F)[nH]1	.	.	.	.	.	.
Cc1cc(C)n2nc(SC(C)C(=O)N3CCC4(CC3)OCCO4)nc2n1 (centres undefined)	.	.	.	24597	?	.
CCc1nnc(NC(=O)CSc2nnc(-c3ccco3)n2C)s1	.	.	.	21882	.	.
O=C(O)c1cccc(COc2ccccc2Cl)c1	.	.	.	22141	.	.
O=C(Nc1nnc(C2=COCCO2)o1)c1ccc(S(=O)(=O)N2CCCCC2)cc1	.	.	.	.	.	.
O=[N+]([O-])c1ccc(Cl)c(/C=N/N2CCN(Cc3ccccc3Cl)CC2)c1	.	.	.	.	.	.
COc1ccc(NC2=Nc3ccccc3N3C2=Nc2c(c(C)nn2-c2ccc(C)cc2)C3c2cccnc2)cc1 (centres undefined)	.	.	44	.	?	60
CC(=O)N(C)c1ccc(NC(=S)Nc2ccccc2)cc1	.	.	.	.	.	.
Cc1ccc(N2C(=O)C3C(C2=O)C2C=CC3C23CC3)cc1 (centres undefined)	.	.	.	19890	?	.
O=C(CCc1ccccc1)Nc1ccc(NC(=O)c2ccco2)nc1	618	.	/	/	/	/
CCC1Nc2ncnc(N3CCCCC3)c2N(Cc2ccc(C)cc2)C1=O (centres undefined)	.	/	.	.	.	.
SMILES	MazF activator	DUSP3 inh	BoNT F protease	Autofluor counter	BoNT A protease	Anthrax LF inh2
CCOC(=O)c1ccc(NC(=O)CSc2nnnn2CCCO)cc1	.	.	.	22895	.	.
CC(=O)N1CCC(N(CCCOC(C)C)S(=O)(=O)c2ccc([N+](=O)[O-])cc2)CC1	.	53	.	.	.	.
Cc1cc(C(F)(F)F)nc(SCC(=O)Nc2ccccc2)n1	.	.	.	22832	?	.
CC(=O)Nc1ccc(S(=O)(=O)NCCc2ccc(F)cc2)cc1	.	.	.	19405	.	.
CCOc1ccc(-c2c(C(=O)N/N=C(\C)c3cccs3)nnn2-c2nonc2N)cc1	.	.	.	.	.	.
O=C(NNC(=O)c1ccc(NC(=O)c2ccccc2)cc1)c1ccccc1	.	.	.	.	.	.
CCOc1ccc(/C(O)=C2/C(=O)C(=O)N(CCN(CC)CC)C2c2ccco2)cc1 (centres undefined)	.	.	.	.	.	.
COC(=O)c1ccc(NC(=S)N2CCN(Cc3cccc(C)c3)CC2)cc1	.	.	.	21917	.	.
CC(=O)C(N=Nc1ccccc1)(Sc1nnc(-c2ccccc2)n1-c1ccccc1)C(C)=O	.	.	.	22141	.	.
Cc1ccc(NC(=O)c2nc[nH]c2C(=O)N2CCOCC2)c(C(=O)c2ccccc2)c1	.	.	.	.	.	.
Cc1cc(C(=O)NC(C)c2ccc3c(c2)OCO3)cs1 (centres undefined)	.	.	.	22313	?	.
Cc1ccccc1CN(C)CCc1ccccn1	.	.	.	.	.	.
CC1(OC(=O)C2CCCC2)C(=O)C=C2C=C(c3ccsc3)N(c3ccccc3)C=C2C1=O (centres undefined)	.	.	.	.	.	.
O=C(O)CN1C(=O)c2ccc(Oc3cccc4c3C(=O)N(CC(=O)O)C4=O)cc2C1=O	.	.	.	.	.	.
COc1ccccc1OCc1nc2ccccc2[nH]1	.	.	.	17050	.	.
CCOc1ccc(/C=N/NC(=O)c2nnn(-c3nonc3N)c2COc2ccc(F)cc2)cc1	.	.	?	.	.	.
Cc1ccc(NC(=O)CSC2=C(C#N)C(c3ccc4c(c3)OCO4)CC(=O)N2)cc1C (centres undefined)	.	.	.	22137	.	.
FC(F)(F)c1cccc(CON=C2CCN(c3ncc(C(F)(F)F)cc3Cl)CC2)c1	.	.	.	19810	.	.
CC(=O)c1ccc(N/C=C\C(=O)c2ccc(C)cc2)cc1	.	.	.	.	.	.
CC(C)(C)c1csc(NC(=O)c2ccccc2O)n1	.	.	?	.	.	.
COCCNC(=O)C(C)Oc1ccccc1 (centres undefined)	.	.	.	.	.	.
COC(=O)c1ccc(NC(=O)CN2C(=O)C3C4C=CC(C4)C3C2=O)cc1 (centres undefined)	.	.	.	17210	.	.
O=C(Nc1c(Cl)cc(Cl)cc1C(=O)NCCN1CCOCC1)c1cccc([N+](=O)[O-])c1	.	.	.	.	.	.
COc1ccc(-n2c(=O)c3ccccc3n(CC(=O)NCC3CCCO3)c2=O)cc1 (centres undefined)	.	.	.	.	.	.
CCOC(=O)Cn1nnc(-c2ccc(S(C)(=O)=O)cc2)n1	.	.	.	23651	.	.
SMILES	MazF activator	DUSP3 inh	BoNT F protease	Autofluor counter	BoNT A protease	Anthrax LF inh2
COc1ccc(/C=C(/C(=O)Nc2ccccc2C(=O)NC(C)C)c2ccccc2)cc1	.	.	.	17014	.	.
O=C1N(CCCN2C(=O)C3(OCCO3)c3ccccc32)c2ccccc2C12OCCO2	.	.	.	21454	.	.
Cc1cc(C2C(C#N)=C(N)SC(N)=C2C#N)c(C)s1	.	.	40	.	.	.
CCOC(=O)c1ccc(NC(=O)CN2C(=O)CSC2=O)cc1	.	.	.	22745	.	.
CCNC(=O)/C=C1\NC(C)(C)Cc2c1ccc1ccccc21	.	.	.	.	.	.
O=C(CCN1CCCCC1)Nc1ccc(Br)cc1C(=O)c1ccccc1	.	/	.	.	.	.
Cc1nn(Cc2ccc(Cl)cc2Cl)c(C)c1NC(=O)CCl	.	.	.	19112	?	.
O=C(ON=C1CCN(c2ccc([N+](=O)[O-])cc2)CC1)c1ccccc1	.	.	.	19501	?	.
CC1(C)O[C@@H]2[C@@H](CO[C@@]3(COS(N)(=O)=O)OC(C)(C)O[C@@H]23)O1	/	.	/	/	/	/
